Source: publication PMC7862700, “An all-to-all approach to the identification of sequence-specific readers for epigenetic DNA modifications on cytosine”

Columns and labels:
Experiment in all cases: DAPPL (digital affinity profiling via proximity ligation, sequencing); 10 mM Tris-HCl pH 7.5, 50 mM NaCl, 1 mM DTT, 4% glycerol, room temperature, 30 min; GST-TFs on glutathione beads, 16-mer random dsDNA library, 0.1% formaldehyde crosslink after washing; high values mean tight binding
Details in all cases: protein: recombinant; tags: N-terminal GST; dsDNA, one strand shown
FLI1 = target: T1, FLI1 (Homo sapiens, UniProt Q01543 1-452)
T1 sequence: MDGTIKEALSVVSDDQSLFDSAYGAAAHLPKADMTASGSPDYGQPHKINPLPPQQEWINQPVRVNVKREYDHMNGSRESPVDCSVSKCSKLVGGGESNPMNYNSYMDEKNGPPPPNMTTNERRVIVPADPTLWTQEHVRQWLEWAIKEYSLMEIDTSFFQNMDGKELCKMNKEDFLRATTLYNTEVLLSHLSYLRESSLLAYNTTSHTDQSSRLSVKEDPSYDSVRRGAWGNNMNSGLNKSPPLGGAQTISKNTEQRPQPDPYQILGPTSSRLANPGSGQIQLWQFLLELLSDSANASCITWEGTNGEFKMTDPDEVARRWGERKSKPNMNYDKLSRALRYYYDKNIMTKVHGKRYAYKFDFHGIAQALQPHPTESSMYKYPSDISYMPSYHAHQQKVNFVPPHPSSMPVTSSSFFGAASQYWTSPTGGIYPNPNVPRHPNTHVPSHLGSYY
Method in brief: (§1)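 The binding signal reported is, for every hexamer, its read frequency for a factor over its read frequency for the tag-only sample. Reads came from pools of yeast-expressed, GST-fused human transcription factors on glutathione beads, barcoded with DNA and mixed with that sample, which were incubated with 200 nmole of a random double-stranded 16-mer DNA library in Tris/NaCl/DTT/glycerol buffer at room temperature for 30 min. After washing, the pools were crosslinked with 0.1% formaldehyde, proximity-ligated with BsaI/T4 ligase for 1 h at 37 °C, PCR-amplified and sequenced on an Illumina NextSeq500.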

ELK1 = target: T2, ELK1 (Homo sapiens, UniProt P19419 1-428)
T2 sequence: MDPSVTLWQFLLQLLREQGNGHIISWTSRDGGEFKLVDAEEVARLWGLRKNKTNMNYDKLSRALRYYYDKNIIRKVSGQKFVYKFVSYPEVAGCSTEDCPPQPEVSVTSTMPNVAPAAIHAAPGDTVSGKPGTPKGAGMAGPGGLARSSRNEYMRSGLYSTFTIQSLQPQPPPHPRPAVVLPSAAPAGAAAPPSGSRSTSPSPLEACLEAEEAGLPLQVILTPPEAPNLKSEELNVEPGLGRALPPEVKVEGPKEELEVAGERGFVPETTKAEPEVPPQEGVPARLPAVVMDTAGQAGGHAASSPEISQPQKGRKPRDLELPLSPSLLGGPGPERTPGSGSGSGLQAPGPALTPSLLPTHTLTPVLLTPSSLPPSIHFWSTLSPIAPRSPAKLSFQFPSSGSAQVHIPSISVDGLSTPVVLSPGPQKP
Method in brief: as §1

GABPA = target: T3, GABPA (Homo sapiens, UniProt Q06546 1-454)
T3 sequence: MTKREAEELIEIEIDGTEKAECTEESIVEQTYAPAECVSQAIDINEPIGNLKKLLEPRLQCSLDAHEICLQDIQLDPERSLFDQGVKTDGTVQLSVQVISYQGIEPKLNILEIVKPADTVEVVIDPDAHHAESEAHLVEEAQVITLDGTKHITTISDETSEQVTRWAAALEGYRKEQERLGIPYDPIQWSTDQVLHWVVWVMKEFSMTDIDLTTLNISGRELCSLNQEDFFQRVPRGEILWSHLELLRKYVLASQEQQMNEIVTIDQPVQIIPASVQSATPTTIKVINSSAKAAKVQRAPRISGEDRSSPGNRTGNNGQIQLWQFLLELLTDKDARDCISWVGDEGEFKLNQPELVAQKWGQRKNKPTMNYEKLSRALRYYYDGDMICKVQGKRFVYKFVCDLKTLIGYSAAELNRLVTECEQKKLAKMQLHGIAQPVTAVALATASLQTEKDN
Method in brief: as §1

ERG = target: T4, ERG (Homo sapiens, UniProt P11308 1-479)
T4 sequence: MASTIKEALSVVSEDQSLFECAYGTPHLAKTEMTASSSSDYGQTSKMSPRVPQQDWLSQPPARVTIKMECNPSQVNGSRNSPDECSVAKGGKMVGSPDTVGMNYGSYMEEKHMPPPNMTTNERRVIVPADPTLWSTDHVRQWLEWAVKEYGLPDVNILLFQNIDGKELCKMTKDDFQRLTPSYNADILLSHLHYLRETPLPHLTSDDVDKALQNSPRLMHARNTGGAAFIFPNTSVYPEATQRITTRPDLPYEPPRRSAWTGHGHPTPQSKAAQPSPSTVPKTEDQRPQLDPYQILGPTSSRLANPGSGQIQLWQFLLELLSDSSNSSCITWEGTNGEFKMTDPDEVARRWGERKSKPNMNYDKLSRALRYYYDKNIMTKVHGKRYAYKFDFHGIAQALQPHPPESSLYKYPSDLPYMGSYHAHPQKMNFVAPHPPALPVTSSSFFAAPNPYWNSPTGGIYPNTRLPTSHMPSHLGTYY
Method in brief: as §1

ELF1 = ELF1 (Homo sapiens, UniProt P32519 1-619)
Method in brief: as §1

EHF = target: T5, EHF (Homo sapiens, UniProt Q9NZC4 1-300)
T5 sequence: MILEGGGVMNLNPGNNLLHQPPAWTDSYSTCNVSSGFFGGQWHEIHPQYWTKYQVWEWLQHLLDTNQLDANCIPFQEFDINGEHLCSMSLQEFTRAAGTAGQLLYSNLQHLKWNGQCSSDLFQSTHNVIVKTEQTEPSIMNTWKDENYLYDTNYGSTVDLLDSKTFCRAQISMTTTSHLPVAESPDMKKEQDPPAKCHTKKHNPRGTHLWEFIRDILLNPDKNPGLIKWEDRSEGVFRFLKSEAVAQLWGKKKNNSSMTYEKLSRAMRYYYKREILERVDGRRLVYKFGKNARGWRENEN
Method in brief: as §1

SPI1 = SPI1 (Homo sapiens, UniProt P17947 1-270)
Method in brief: as §1

SPIB = SPIB (Homo sapiens, UniProt Q01892 1-262)
Method in brief: as §1

ELK3 = target: T6, ELK3 (Homo sapiens, UniProt P41970 1-407)
T6 sequence: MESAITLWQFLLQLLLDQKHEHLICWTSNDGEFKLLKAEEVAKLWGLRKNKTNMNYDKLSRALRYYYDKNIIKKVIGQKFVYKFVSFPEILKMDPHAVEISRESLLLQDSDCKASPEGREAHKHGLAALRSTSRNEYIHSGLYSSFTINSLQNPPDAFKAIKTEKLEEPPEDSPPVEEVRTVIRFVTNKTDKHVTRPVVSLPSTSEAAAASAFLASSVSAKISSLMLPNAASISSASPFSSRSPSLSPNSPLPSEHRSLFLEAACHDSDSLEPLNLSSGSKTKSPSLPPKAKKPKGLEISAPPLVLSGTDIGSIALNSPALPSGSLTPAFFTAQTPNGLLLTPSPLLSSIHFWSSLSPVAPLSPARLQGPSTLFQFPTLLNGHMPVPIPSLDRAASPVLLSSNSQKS
Method in brief: as §1

ELF1, sequence (P32519 whole entry): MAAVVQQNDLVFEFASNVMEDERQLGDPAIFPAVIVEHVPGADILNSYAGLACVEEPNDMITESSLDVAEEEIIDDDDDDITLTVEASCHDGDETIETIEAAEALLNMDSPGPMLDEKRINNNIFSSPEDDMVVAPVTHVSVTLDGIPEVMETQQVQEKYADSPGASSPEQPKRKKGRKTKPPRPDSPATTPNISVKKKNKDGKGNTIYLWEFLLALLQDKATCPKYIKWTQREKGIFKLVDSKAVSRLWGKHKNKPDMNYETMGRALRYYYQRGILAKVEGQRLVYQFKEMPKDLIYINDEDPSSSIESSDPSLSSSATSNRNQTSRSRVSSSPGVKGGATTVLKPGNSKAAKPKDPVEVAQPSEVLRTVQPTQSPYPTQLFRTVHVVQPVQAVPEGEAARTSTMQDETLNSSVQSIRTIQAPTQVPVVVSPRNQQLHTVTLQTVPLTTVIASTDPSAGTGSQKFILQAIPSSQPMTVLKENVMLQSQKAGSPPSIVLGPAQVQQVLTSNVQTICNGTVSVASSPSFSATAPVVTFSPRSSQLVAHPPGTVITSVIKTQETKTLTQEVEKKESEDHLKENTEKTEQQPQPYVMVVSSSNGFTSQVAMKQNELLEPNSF
SPIB, sequence (Q01892 whole entry): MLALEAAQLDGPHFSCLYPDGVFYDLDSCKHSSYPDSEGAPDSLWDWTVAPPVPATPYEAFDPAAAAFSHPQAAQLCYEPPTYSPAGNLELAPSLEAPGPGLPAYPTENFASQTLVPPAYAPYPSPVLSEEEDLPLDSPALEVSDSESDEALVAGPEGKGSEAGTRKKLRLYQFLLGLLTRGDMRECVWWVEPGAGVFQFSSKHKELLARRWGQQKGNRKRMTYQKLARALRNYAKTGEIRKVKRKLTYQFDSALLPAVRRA

Sequence	binding signal (FLI1)	binding signal (ELK1)	binding signal (GABPA)	binding signal (ERG)	binding signal (ELF1)	binding signal (EHF)	binding signal (SPI1)	binding signal (SPIB)	binding signal (ELK3)
CTTGTA	1.5 fold enrichment (6-mer frequency, TF over GST control)	1.36 fold enrichment (6-mer frequency, TF over GST control)	1.37 fold enrichment (6-mer frequency, TF over GST control)	1.33 fold enrichment (6-mer frequency, TF over GST control)	1.41 fold enrichment (6-mer frequency, TF over GST control)	1.42 fold enrichment (6-mer frequency, TF over GST control)	1.39 fold enrichment (6-mer frequency, TF over GST control)	1.44 fold enrichment (6-mer frequency, TF over GST control)	1.25 fold enrichment (6-mer frequency, TF over GST control)
GCTCAC	1.37 fold enrichment (6-mer frequency, TF over GST control)	1.51 fold enrichment (6-mer frequency, TF over GST control)	1.65 fold enrichment (6-mer frequency, TF over GST control)	1.51 fold enrichment (6-mer frequency, TF over GST control)	1.49 fold enrichment (6-mer frequency, TF over GST control)	1.51 fold enrichment (6-mer frequency, TF over GST control)	1.41 fold enrichment (6-mer frequency, TF over GST control)	1.44 fold enrichment (6-mer frequency, TF over GST control)	1.32 fold enrichment (6-mer frequency, TF over GST control)
AATTAT	1.24 fold enrichment (6-mer frequency, TF over GST control)	1.25 fold enrichment (6-mer frequency, TF over GST control)	1.2 fold enrichment (6-mer frequency, TF over GST control)	1.26 fold enrichment (6-mer frequency, TF over GST control)	1.22 fold enrichment (6-mer frequency, TF over GST control)	1.23 fold enrichment (6-mer frequency, TF over GST control)	1.18 fold enrichment (6-mer frequency, TF over GST control)	1.23 fold enrichment (6-mer frequency, TF over GST control)	1.25 fold enrichment (6-mer frequency, TF over GST control)
TTCTAT	1.4 fold enrichment (6-mer frequency, TF over GST control)	1.49 fold enrichment (6-mer frequency, TF over GST control)	1.31 fold enrichment (6-mer frequency, TF over GST control)	1.26 fold enrichment (6-mer frequency, TF over GST control)	1.46 fold enrichment (6-mer frequency, TF over GST control)	1.42 fold enrichment (6-mer frequency, TF over GST control)	1.36 fold enrichment (6-mer frequency, TF over GST control)	1.41 fold enrichment (6-mer frequency, TF over GST control)	1.35 fold enrichment (6-mer frequency, TF over GST control)
CCTACT	1.73 fold enrichment (6-mer frequency, TF over GST control)	1.61 fold enrichment (6-mer frequency, TF over GST control)	1.53 fold enrichment (6-mer frequency, TF over GST control)	1.54 fold enrichment (6-mer frequency, TF over GST control)	1.73 fold enrichment (6-mer frequency, TF over GST control)	1.69 fold enrichment (6-mer frequency, TF over GST control)	1.77 fold enrichment (6-mer frequency, TF over GST control)	1.76 fold enrichment (6-mer frequency, TF over GST control)	1.55 fold enrichment (6-mer frequency, TF over GST control)
TATCAT	1.25 fold enrichment (6-mer frequency, TF over GST control)	1.18 fold enrichment (6-mer frequency, TF over GST control)	1.3 fold enrichment (6-mer frequency, TF over GST control)	1.13 fold enrichment (6-mer frequency, TF over GST control)	1.15 fold enrichment (6-mer frequency, TF over GST control)	1.21 fold enrichment (6-mer frequency, TF over GST control)	1.13 fold enrichment (6-mer frequency, TF over GST control)	1.11 fold enrichment (6-mer frequency, TF over GST control)	1.17 fold enrichment (6-mer frequency, TF over GST control)
TATGTA	1.32 fold enrichment (6-mer frequency, TF over GST control)	1.25 fold enrichment (6-mer frequency, TF over GST control)	1.29 fold enrichment (6-mer frequency, TF over GST control)	1.2 fold enrichment (6-mer frequency, TF over GST control)	1.29 fold enrichment (6-mer frequency, TF over GST control)	1.23 fold enrichment (6-mer frequency, TF over GST control)	1.3 fold enrichment (6-mer frequency, TF over GST control)	1.31 fold enrichment (6-mer frequency, TF over GST control)	1.17 fold enrichment (6-mer frequency, TF over GST control)
GCTTTG	1.24 fold enrichment (6-mer frequency, TF over GST control)	1.1 fold enrichment (6-mer frequency, TF over GST control)	1.11 fold enrichment (6-mer frequency, TF over GST control)	1.15 fold enrichment (6-mer frequency, TF over GST control)	1.14 fold enrichment (6-mer frequency, TF over GST control)	1.15 fold enrichment (6-mer frequency, TF over GST control)	1.07 fold enrichment (6-mer frequency, TF over GST control)	1.14 fold enrichment (6-mer frequency, TF over GST control)	1.12 fold enrichment (6-mer frequency, TF over GST control)
